Records with an inconclusive call do not appear. Calls of active or inactive are those of the source. How the source made its calls: active means hit-call score of the fitted dose curve at least 0.9, where 1 is the maximum; inconclusive means response in the unintended direction; inactive means score below 0.9.
Test: Tanguay_ZF_120hpf_TR_legacy: (Legacy) Oregon State University Tanguay Lab 120 Hour Post-fertilization zebrafish Assay for Touch Response (AID 2283667)
Procedure: Tanguay_ZF_120hpf_legacy is a whole embryo, multiplexed endpoint assay using zebrafish larvae exposed for 120 hours post fertilization on a 96-well plate.Tanguay_ZF_120hpf_TR_legacy is one of one assay component(s) measured or calculated from the Tanguay_ZF_120hpf_legacy assay. It is designed to make measurements of zebrafish development as detected with brightfield microscopy of developing zebrafish embryos.Data from the assay component Tanguay_ZF_120hpf_TR_legacy was analyzed into 1 assay endpoints. This assay endpoint, Tanguay_ZF_120hpf_TR_legacy, was analyzed in the positive analysis fitting direction relative to DMSO as the negative control and baseline of activity. Using a type of morphology reporter, gain-of-signal activity can be used to understand changes in developmentals as they relate to the whole embryo. To generalize the intended target to other relatable targets, this assay endpoint is annotated to the zebrafish development intended target family, where the subfamily is embryonic functional response.
Zebrafish husbandry: Tropical 5D wild-type adult zebrafish were housed in at an approximate density of 1000 per 100 gallon tank at the Sinnhuber Aquatic Research Laboratory, Oregon State University, Corvallis, OR. Each tank was kept at standard laboratory conditions of 28C on a 14-h light/10-h dark photoperiod in fish water consisting of reverse osmosis water supplemented with a commercially available salt (Instant Ocean). Spawning funnels were placed into the tanks the night prior, and embryos were collected and staged. […] Ten microliters of each row of dilution plate 2 was added to 2 exposure plates. The final DMSO concentration used was 0.64% (vol/vol). Thirty-two embryos were also exposed to 5uM trimethyltin chloride (positive control). Plates were sealed to prevent evaporation and foil covered to reduce light exposure and kept in a 28C incubator. Embryos were statically exposed until 120 hpf. At 24 hpf, embryos were assessed for photomotor response using a custom photomotor response analysis tool (PRAT) and for developmental toxicity endpoints (MO24: mortality at 24 hpf, DP: developmental progression, SM: spontaneous movement, and NC: notochord distortion). At 120 hpf, locomotor activity was measured using Viewpoint Zebralab and assessed for 18 endpoints. Zebrafish acquisition and analysis program (ZAAP), a custom program designed to inventory, acquire, and manage zebrafish data, was used to collect developmental endpoints as either present or absent (i.e., binary responses were recorded). If mortality occurred for an embryo (at either 24 or 120 hpf), the non-mortality endpoints were not measured.
In the case of `c1ccc(C(O[C@@H]2CCCN(CCc3ccc4c(c3)OCO4)C2)c2ccccc2)cc1`, the AC50 is reported as 53.6 µM (active). For `NC(=O)N(O)[C@@H]1COc2cc(OCc3ccccc3)ccc21`, the outcome was “inactive”. With `O=S1(=O)CCCO1` the outcome was “inactive”. In the case of `CCn1nc(C)c2c1C(=O)NCC(c1ccc(O)cc1)=N2`, the outcome is reported as “inactive”. With `OCC(CO)(CO)CO` the outcome was “inactive”. With `Cc1ncc([C@@H](CCCCCCc2ccc3c(n2)NCCC3)CC(=O)O)cn1` the outcome was “inactive”. In the case of `CCCCCOC(C)=O`, the outcome is reported as “inactive”. In the case of `Cc1nccn1-c1ccc(Sc2cccc(C3(C(N)=O)CCOCC3)c2)cc1`, the outcome is reported as “inactive”. For `CCCCCCOC(=O)CC(CC(=O)OCCCCCC)(OC(=O)CCC)C(=O)OCCCCCC`, the outcome was “inactive”. For `O=C(O)c1cccc(C[C@@H]2COc3ccc(OCc4nc5cc(F)ccc5s4)cc3[C@@H]2O)c1`, the outcome was “inactive”. With `CC(=O)c1ccccc1` the outcome was “inactive”. In the case of `CCc1cccc(CC)c1N`, the outcome is reported as “inactive”. In the case of `OCCOCCOCCO`, the outcome is reported as “inactive”. For `CC[C@H](C)C(=O)O[C@H]1C[C@H](O)C=C2C=C[C@H](C)[C@H](CC[C@@H](O)C[C@@H](O)CC(=O)O)[C@H]21`, the outcome was “inactive”. In the case of `C=CCc1cc(S(=O)(=O)c2ccc(O)c(CC=C)c2)ccc1O`, the outcome is reported as “inactive”. In the case of `CCc1ccc(O)c(C(C)(C)C)c1`, the outcome is reported as “inactive”. For `O=C(NO)C1(NS(=O)(=O)c2ccc(Oc3ccc(F)cc3)cc2)CCOCC1`, the outcome was “inactive”. With `CCOc1ccc2[nH]cc(C(=O)NCc3ccccc3)c(=O)c2n1` the outcome was “inactive”. In the case of `OCCNCCO`, the outcome is reported as “inactive”. With `CCCCOC(=O)c1ccccc1` the outcome was “inactive”. In the case of `Cc1ccc(S(=O)(=O)NC(=O)NN2CCCCCC2)cc1`, the outcome is reported as “inactive”. In the case of `CC(C)C(=O)Nc1ccc([N+](=O)[O-])c(C(F)(F)F)c1`, the outcome is reported as “inactive”. For `CNC(C)=O`, the outcome was “inactive”. In the case of `c1ccc2c(c1)-c1cccc3c1c-2cc1ccccc13`, the outcome is reported as “inactive”. For `CCCCC(CC)C(=O)OCCOCCOCCOC(=O)C(CC)CCCC` (stereo not given), the outcome was “inactive”. With `CC(C)CCCCCCOC(=O)C1CCCCC1C(=O)OCCCCCCC(C)C` (stereo not given) the outcome was “inactive”. In the case of `CCCCCCCCCC`, the outcome is reported as “inactive”. With `OC(Cn1cncn1)(Cn1cncn1)c1ccc(F)cc1F` the outcome was “inactive”. In the case of `C[C@@H](Oc1ccc(CNC(=O)c2cccnc2Oc2ccc3c(c2)OCO3)c(F)c1)C(=O)O`, the outcome is reported as “inactive”. For `NC(=O)N1c2ccccc2C=Cc2ccccc21`, the outcome was “inactive”. For `COc1cc2c(c(OC)c1OC)-c1ccc(OC)c(=O)cc1[C@@H](NC(C)=O)CC2`, the AC50 was 13.3 µM (active). For `CCCCCCCCN(C)C`, the outcome was “inactive”. With `CCN(CC)C(=S)SSC(=S)N(CC)CC` the AC50 was 2.17 µM (active). In the case of `O=c1[nH]cnc2c1ncn2[C@H]1CC[C@@H](CO)O1`, the outcome is reported as “inactive”. With `CCCCCCCCCCCCCCO` the outcome was “inactive”. In the case of `CC1(C)C(=O)N(Cl)C(=O)N1Cl`, the outcome is reported as “inactive”. For `Nc1ccn([C@@H]2O[C@H](CO)[C@@H](O)[C@@H]2O)c(=O)n1`, the outcome was “inactive”. For `O=C(O)c1ccc2c(c1)nc(C(=O)NC1CCN(C3CC3)CC1)n2Cc1cc(-c2ccc(Cl)s2)on1`, the outcome was “inactive”. For `O=S(=O)(O)c1ccc(N=Nc2c(O)ccc3cc(S(=O)(=O)O)ccc23)cc1`, the outcome was “inactive”. In the case of `COS(C)(=O)=O`, the outcome is reported as “inactive”.

— PubChem BioAssay (EPA / NIEHS)
